This is an account of results in PubChem BioAssay AID686940 (The Scripps Research Institute Molecular Screening Center, 2013).

Out of some 370,000 compounds screened, about 2,600 (0.7%) were called active.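 How the source made its calls: active means inhibition above a per-plate cutoff, mean inhibition of test wells between control levels plus 3 SD (cut at about 38% in these data); inactive means the rest.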 This excerpt belongs to a sample that is enriched for actives.

In this assay the target is COUP transcription factor 2 (Homo sapiens) (UniProt P24468). Put plainly: COUP-TFII reporter suppression in human cells – cell-based, luciferase reporter, HEK293T, luminescence, primary screen (AID 686940).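 Further: cells cotransfected with COUP-TFII expression vector driving the NGFI-A reporter; 0% = median of COUP-TF2 test wells and 100% = reporter-only cells.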 The following applies: HEK293T NGFI-A luciferase reporter, at 8.6 µM, stronger effect = higher value. On the technique in general: Reporter assays use an easily measured gene product as a stand-in for the process of interest.
COUP transcription factor 2 (Homo sapiens), sequence (P24468 whole entry, looked up): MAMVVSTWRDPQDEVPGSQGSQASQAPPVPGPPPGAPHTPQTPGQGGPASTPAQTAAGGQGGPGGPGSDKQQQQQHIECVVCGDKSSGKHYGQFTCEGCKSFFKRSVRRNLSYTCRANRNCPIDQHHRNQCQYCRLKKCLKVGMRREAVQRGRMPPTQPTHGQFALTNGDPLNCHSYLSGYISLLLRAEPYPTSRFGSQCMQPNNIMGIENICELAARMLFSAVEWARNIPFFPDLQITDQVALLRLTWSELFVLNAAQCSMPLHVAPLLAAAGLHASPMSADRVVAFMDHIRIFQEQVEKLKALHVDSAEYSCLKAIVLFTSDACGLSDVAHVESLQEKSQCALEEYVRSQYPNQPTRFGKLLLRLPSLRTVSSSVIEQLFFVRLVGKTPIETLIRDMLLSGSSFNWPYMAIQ
In the case of `O=C(Cc1cccs1)Nc1ccc([N+](=O)[O-])cc1`, the inhibition is 1.87% (inactive).

Regarding `COc1ccccc1C(=O)NC1CCCCN(C(C)C)C1=O` (configuration not stated), the inhibition is 2.43% (inactive).

`Cc1ccc(CNC(=O)Nc2nnc([C@H]3C[C@H](O)[C@@H](CO)O3)s2)cc1`: the inhibition was 46.9% (active).

For the molecule `O=C(Nc1nc(-c2ccc3c(c2)OCO3)cs1)c1ccncc1`, the inhibition was 52.5% (active).

With `CC[C@@H](CCC(=O)N(c1ccccc1)c1ccccc1)C1CC1`, the inhibition was 15.5% (inactive).

With `CCCC[C@H]1C2CC(OC(=O)NCc3ccccc3)C(C2)[C@H]2CCCCN21` (some centres not stated), the inhibition is 2.27% (inactive).

On to `OC[C@@H]1CN(C2CCCC2)C[C@H](n2cnc3c(NC4CCC4)ncnc32)O1`, for which the inhibition was -25.3% (inactive).

As for `O=C(Nc1ccc(F)cc1)Nc1nnc([C@H]2C[C@H](O)[C@@H](CO)O2)s1`, the inhibition was -2.93% (inactive).

Regarding `CN(C(=O)c1cccc(NC(=O)Cc2ccc([N+](=O)[O-])cc2)c1)C1CCC1`, the inhibition was 33.2% (inactive).

Take `CCCOC1CCCN(C(=O)c2cc(COc3cncc(Cl)c3)on2)C1` (configuration not stated): the inhibition was -19.1% (inactive).

Regarding `Cc1ccc(NC(=O)Cn2cnc3c(OCc4ccccc4)ncnc32)cc1C`, the inhibition was 2.95% (inactive).

`C=CCN1C(=O)[C@@H](CC(=O)NCCCOCCCC)[C@]2(C(=O)OCC)CCCCC/C=C/12`: the inhibition is -5.26% (inactive).

As for `Cc1ccc(NC(=O)CN(C)CC(=O)Nc2cccc(F)c2)cc1[N+](=O)[O-]`, the inhibition was 58.8% (active).

Regarding `COc1ccccc1-c1ccc([C@@H]2C[C@H]3[C@H](CON3C)CN2S(=O)(=O)c2cc(Cl)cc(Cl)c2)cc1`, the inhibition is 5.76% (inactive).

For `CCc1ccc(N(CC)c2ncnc3nc[nH]c23)cc1`, the inhibition was 39.6% (active).

For `O=S1(=O)c2c(cccc2N2CCSCC2)Oc2ccccc2CN1Cc1cn(Cc2ccc(F)cc2)nn1`, the inhibition is -4.53% (inactive).

In the case of `COc1ccc(CN(CCN2CCOCC2)C(=O)c2ccc(C)cc2)cc1OC`, the inhibition is -7.96% (inactive).

`Cc1ccc(C(=O)N(Cc2ccccn2)CC2CCCO2)cc1` (configuration not stated): the inhibition is -9.77% (inactive).

As for `CCOC(=O)N1CCN(C(=O)C2CCN(c3ncnc4c3sc3cccc(F)c34)CC2)CC1`, the inhibition was 46.1% (active).

With `COc1ccc(S(=O)(=O)Nc2ccc3oc(C)c(C(C)=O)c3c2)cc1`, the inhibition is 42.4% (active).

As to `O=C(Nc1ccccc1)N1CCN(Cc2nc3ccccc3c(=O)[nH]2)CC1`, the inhibition was 13.6% (inactive).

On to `CC(C)OCCCNc1ncnc2c1[nH]c1ccc(F)cc12`, for which the inhibition was 62.2% (active).

Take `O=C(c1cccc(C(F)(F)F)c1)N1CC[C@H]2[C@H](CCCN2Cc2cc(F)cc(F)c2)C1`: the inhibition is 2.53% (inactive).

Take `O=C(CSc1nc2ccccc2s1)N=Nc1c(O)[nH]c2ccccc12`: the inhibition was 8.58% (inactive).

Take `Cc1nc(C(=O)NCc2ccccc2)sc1C1(C)CC(c2cccnc2)=NO1` (configuration not stated): the inhibition was 37.6% (active).

As to `COc1ccc(S[C@]2(C(=O)N(C)C)CC(=O)N(c3ccc(OC)cc3)[C@@H]2c2ccc(OC)cc2)cc1`, the inhibition was -1.97% (inactive).

On to `COC(=O)[C@]12C[C@H](CC(=O)NCC34CC5CC(CC(C5)C3)C4)C(=O)N(Cc3ccc(Cl)cc3Cl)C1=C[C@H](COCc1ccccc1)O[C@@H]2C`, for which the inhibition is -8.65% (inactive).

In the case of `Cc1nn(CC(=O)N2CCCCC2)c(=O)c2nn(-c3ccccc3)c(C)c12`, the inhibition was -1.99% (inactive).

With `O=C1NC[C@@H](Cc2ccc(O)cc2)N(CCc2cccc(F)c2)C1=O`, the inhibition is 48.2% (active).

For the molecule `CCCCCc1c(-c2cccc(Br)c2)ncn1CCc1ccccc1OC`, the inhibition is 6.5% (inactive).

In the case of `CC1(C(=O)NS(=O)(=O)c2ccccc2)CCN1C(=O)Cc1ccc(-c2ccccc2)cc1` (configuration not stated), the inhibition was -9.63% (inactive).

As for `CC(CCN1CCC(C(O)(c2ccccc2)c2ccccc2)CC1)Oc1ccc(C(F)(F)F)cc1` (configuration not stated), the inhibition is 9.47% (inactive).

In the case of `Cc1ccc(C)c(S(=O)(=O)N2CCN(c3ncnc4sccc34)CC2)c1`, the inhibition was 61.2% (active).

As for `O=C(NCc1cccc(C(F)(F)F)c1)c1cccc(S(=O)(=O)N2CCN(Cc3ccccc3)CC2)c1`, the inhibition is -3.7% (inactive).

On to `O=C(c1c[nH]c2ccccc12)N1CCC(Oc2cccnc2)CC1`, for which the inhibition was -3.41% (inactive).

As for `O=C(c1cncc(Br)c1)N1CCN(c2ccc([N+](=O)[O-])cc2)CC1`, the inhibition was 9.04% (inactive).

Regarding `CCOc1ccc(OCc2ccc(C(=O)N(C)c3ccccc3)o2)cc1`, the inhibition is -8.76% (inactive).

`CN1[C@H](Cc2ccccc2)COc2cccc(N3CCSCC3)c2S1(=O)=O`: the inhibition was 5.38% (inactive).

Regarding `CCN(CC)S(=O)(=O)c1ccc(N(C)CCc2ccc(OC)c(OC)c2)nc1`, the inhibition is -0.82% (inactive).

For the molecule `N=C(N)SCc1cccc2ccccc12`, the inhibition was 38.5% (active).

On to `C=CCC1(CC=C)CCCN1C(=O)c1cc(COc2ccc(-n3cncn3)cc2)on1`, for which the inhibition is 53% (active).

`COc1cccc(CNc2ncc(-c3ccccc3)n2C)c1`: the inhibition is -0.1% (inactive).

As for `COC(=O)C1CN(Cc2cn(Cc3ccc(F)cc3)nn2)CCS(=O)(=O)N1Cc1ccc(Cl)cc1` (configuration not stated), the inhibition is 7.03% (inactive).

In the case of `CN(CCc1ccccc1)C(=O)c1cccc(NC(=O)Cc2cccc(NC(=O)C3CCCN(C(=O)C4CCC4)C3)c2)c1` (configuration not stated), the inhibition was 9.42% (inactive).

In the case of `Clc1ncn(CCOc2ccccc2)c1Cl`, the inhibition is 6.16% (inactive).

On to `Cc1cc(C(=O)COc2ccccc2Cl)c(C)n1C1CC1`, for which the inhibition is -24.6% (inactive).

For the molecule `O=C(CSc1nc2sc3c(c2c(=O)n1-c1ccccc1)CCCC3)NN=Cc1ccc(OCc2ccccc2)cc1`, the inhibition is -6.12% (inactive).

Consider `Cc1ccc(NC(=O)CN(C)Cc2ccc(F)cc2)c([N+](=O)[O-])c1`, for which the inhibition was -11.4% (inactive).

Turning to `CN(C)Cc1cn(-c2ccc(-c3noc4c3C(=O)N(CC(=O)N3CCOCC3)CC4)cc2)nn1`, the inhibition was 6.87% (inactive).

`COc1ccc(-c2nnc(SCC(=O)c3ccc4c(c3)OCCO4)o2)cc1`: the inhibition was 17.8% (inactive).

Regarding `COc1cccc(Cn2cc(COC(=O)Nc3ccc(F)cc3)nn2)c1`, the inhibition is -23.7% (inactive).

Take `N#CCC[C@H]1CC[C@]2(CCCN(Cc3ccc(Cl)cc3)C2)O1`: the inhibition is 1.96% (inactive).

The inhibition is the change of the read-out against control, counted positive when it falls.
